We go through 8 compounds from PubChem BioAssay (NCATS).

Assay [1] has as its target Methanococcus maripaludis chaperonin (MmCpn) (UniProt Q6LX38). Nature of the assay: High-Throughput Screening for Modulators of Cytosolic Chaperonin Activity: MmCpn Primary Screen (AID 488978).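 Further: 50 nM MmCpn enzyme hydrolysing 30 µM ATP at 37 °C; 0% is about no effect.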 In a few lines: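 MmCpn (50 nM final) was preincubated with compound 5 min at RT, then 30 uM ATP (final) was added and the reaction ran 10 min at 37C. ADP produced was detected by Transcreener HTRF (ex 320 nm; em 590/665 nm).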

Assay [2] deals with D(1A) dopamine receptor (Homo sapiens) (UniProt P21728). Put plainly: HTS Assay for Allosteric Agonists of the Human D1 Dopamine Receptor: Primary Screen for Agonists (AID 488981). Further: 0% is about no effect. The method in brief: (§1)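 Calcium flux in an inducible, force-coupled HEK293 Trex D1 line (overnight at 30 C): agonist mode is the 180 s kinetic read after compound; potentiator mode is the following 180 s read after dopamine at EC20.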

Assay [3] has the same target. Put plainly: HTS Assay for Allosteric Agonists of the Human D1 Dopamine Receptor: Primary Screen for Potentiators (AID 488982). Further: 0% is about no effect. In a few lines: as §1
Assay [4] has the same target. Nature of the assay: HTS Assay for Allosteric Agonists of the Human D1 Dopamine Receptor: Primary Screen for Antagonists (AID 488983).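 Further: calcium flux response to an EC80 dopamine challenge measured with no-wash dye; nearly all actives have a fitted effect of over 65% in size.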 Further: potency means the concentration at half of the fitted maximal effect. In a few lines: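 Calcium-flux read-out in inducible HEK293 T-REx cells expressing D1, dye-loaded 30–90 min at room temperature. Kinetic reads: 180 s after compound (agonist phase), then 180 s after an EC80 dopamine challenge.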
The nature of assay [5]: Validation screen for small molecules that induce genotoxicity in human embryonic kidney (HEK293T) cells expressing luciferase-tagged ELG1 (AID 493106). Further: 0% is about no effect. The method in brief: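 ELG1-luciferase reporter readout (ONE-Glo, 30 min, room temperature) after 16 hr compound treatment at 37 °C of HEK293T cells at 2,000 per well. Rising luminescence flags genotoxic stress.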
Assay [6] concerns the target Phosphoglycerate kinase, glycosomal (Trypanosoma brucei brucei) (UniProt P07378). Nature of the assay: qHTS Validation Assay to Find Inhibitors of Phosphoglycerate Kinase (AID 504547).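 Further: control wells lack PGK and mark full inhibition.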 The method in brief: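 Luminescence end-point (Kinase-Glo Plus, 10 min) after a 60 min room-temperature coupled reaction. GAPDH at 100nM final supplies 1,3-BPG to PGK. Buffer: 100mM TEA pH 7.6, 5mM MgCl2, 0.01% Tween-20. Wells lacking PGK served as controls.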
On the technique in general: qHTS replaces the single test concentration by a dilution series.

The target of assay [7] is Ubiquitin carboxyl-terminal hydrolase 1 (Homo sapiens) (UniProt O94782). Nature of the assay: Inhibitors of USP1/UAF1: Pilot qHTS (AID 504865). Further: nearly all actives have a fitted effect of over 35% in size. Further: potency means the concentration at half of the fitted maximal effect. In a few lines:
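USP1/UAF1 complex (1nM) preincubated with compound 15 min at room temperature, then Ub-Rho substrate (150nM final) added. Fluorescence read kinetically at 480/540 nm, 6 reads every 60 seconds. Buffer: 50mM HEPES pH 7.8, 0.5mM EDTA, 0.1 mg/ml BSA, 1mM TCEP, 0.01% Tween-20.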

Assay [8] in a line: qHTS for Inhibitors of ATXN expression: Validation of Cytotoxic Assay (AID 588349). Further: on the % scale 0 is the no-effect control and ±100 the full control effect. In a few lines: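 Cytotoxicity counter-screen: ATP-based luminescent viability (CellTiter Glo) after 72 hr exposure of HEK293 cells to a compound titration at 37 degrees C.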
Assay [9] has as its target phosphoglycerate mutase (Leishmania major) (UniProt Q4Q090). Put plainly: qHTS Validation Assay to Find Inhibitors of Phosphoglycerate Mutase (AID 504548).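 Further: end-point luminescence from Kinase-GloPlus after the PGAM reaction; series mostly up to about 58 µM; on the % scale 0 is the no-effect control and ±100 the full control effect.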 Particulars: Potency: inhibition qHTS. The method in brief: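 Inhibition of L. major PGAM was assessed by Kinase-GloPlus luminescence following a 45-minute room-temperature reaction with enzyme at 1.25nM final.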
Assay [10] addresses ATPase family AAA domain-containing protein 5 (Homo sapiens) (UniProt Q96QE3). Nature of the assay: Validation screen for small molecules that inhibit ELG1-dependent DNA repair in human embryonic kidney (HEK293T) cells expressing luciferase-tagged ELG1 (AID 493107).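 Further: series mostly up to about 46 µM; on the % scale 0 is the no-effect control and ±100 the full control effect; inhibitors lower the ELG1-luciferase luminescence signal; nearly all actives have a fitted effect of over 70% in size.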 In a few lines:
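Luciferase read-out, ONE-Glo, 30 min at room temperature, follows 16 h co-exposure at 37 C of compound and the DNA-damaging agent 5-fluorouridine. Cells: HEK293T with ELG1-luciferase fusion, 2,000 per well, DMSO as vehicle.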

Assay [11] is described as follows: qHTS for Inhibitors of Cell Surface uPA Generation: Validation Assay (AID 493164).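 Further: RAW 264.7 macrophage cells exposed to compound for 18 h; 0% is about no effect.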 The method in brief:
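ATP-Lite luminescence read-out: ATP remains high when uPA activity-dependent LF translocation into the cytoplasm is blocked. RAW 264.7 cells, 18 h compound exposure at 37 C; 7-point titration, 2.45 nM to 38.3 uM final.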

Assay [12] in a line: Nrf2 qHTS screen for inhibitors: Validation (AID 493153; active means well fitted inhibition curve with a large enough effect in the main read-out, with a control signal flat, not every such curve was filed as active). Particulars: Potency: luciferase luminescence; viability change: measured here: cytotoxicity max response. The method in brief: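 Concentration-response on A549 ARE_Fluc reporter cells exposed 18-24 h at 37 C, 5% CO2. Cytotoxicity read first by CellTiter-Fluor fluorescence (Ex 405/Em 525), then Nrf2 inhibition by BugLite luminescence after 15 min.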

For assay [13], the target named is Peptidyl-prolyl cis-trans isomerase NIMA-interacting 1 (Homo sapiens) (UniProt Q13526). Nature of the assay: qHTS Validation Assay to Find Inhibitors of Pin1 (AID 504536; active means well fitted inhibition curve with a large enough effect in the polarisation, with a control signal flat, not every such curve was filed as active; the % refers to the polarisation; further: potency means the concentration at half of the fitted maximal effect). In a few lines: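 Fluorescence polarization competition: compounds (titration) displace HiFluor-488-labeled Pin1-1b peptide from Pin1 (0.3 uM final) in pH 7.5 HEPES buffer with DTT, 10 min at room temperature; %Activity normalized to no-enzyme wells, curves fitted.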

Structures are written as SMILES. Records with an inconclusive call do not appear. Calls of active or inactive are those of the source. Unless noted, the call rests on the fitted dose curve; in most records, active means well fitted curve in the direction sought with a large enough effect; inconclusive means small, poorly fitted or top-dose-only effect, or another doubt; inactive means no such curve, though single readings can be large; an effect the other way counts as inactive or inconclusive.

Methanococcus maripaludis chaperonin (MmCpn), sequence (Q6LX38 1-543): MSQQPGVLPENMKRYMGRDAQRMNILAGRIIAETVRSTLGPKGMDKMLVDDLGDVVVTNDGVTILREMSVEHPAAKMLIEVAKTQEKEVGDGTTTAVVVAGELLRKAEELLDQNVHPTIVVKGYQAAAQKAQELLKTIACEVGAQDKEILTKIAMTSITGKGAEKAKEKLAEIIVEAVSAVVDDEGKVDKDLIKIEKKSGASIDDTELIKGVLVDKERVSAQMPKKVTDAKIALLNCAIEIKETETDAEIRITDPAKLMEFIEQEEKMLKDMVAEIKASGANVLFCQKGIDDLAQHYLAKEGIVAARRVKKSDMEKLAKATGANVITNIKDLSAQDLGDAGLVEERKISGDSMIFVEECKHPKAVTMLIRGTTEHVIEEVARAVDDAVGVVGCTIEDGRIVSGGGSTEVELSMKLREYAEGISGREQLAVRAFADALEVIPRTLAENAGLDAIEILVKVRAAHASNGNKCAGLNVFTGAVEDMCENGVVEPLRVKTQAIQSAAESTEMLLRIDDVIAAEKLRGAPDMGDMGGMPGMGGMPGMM
D(1A) dopamine receptor (Homo sapiens), sequence (P21728 whole entry, looked up): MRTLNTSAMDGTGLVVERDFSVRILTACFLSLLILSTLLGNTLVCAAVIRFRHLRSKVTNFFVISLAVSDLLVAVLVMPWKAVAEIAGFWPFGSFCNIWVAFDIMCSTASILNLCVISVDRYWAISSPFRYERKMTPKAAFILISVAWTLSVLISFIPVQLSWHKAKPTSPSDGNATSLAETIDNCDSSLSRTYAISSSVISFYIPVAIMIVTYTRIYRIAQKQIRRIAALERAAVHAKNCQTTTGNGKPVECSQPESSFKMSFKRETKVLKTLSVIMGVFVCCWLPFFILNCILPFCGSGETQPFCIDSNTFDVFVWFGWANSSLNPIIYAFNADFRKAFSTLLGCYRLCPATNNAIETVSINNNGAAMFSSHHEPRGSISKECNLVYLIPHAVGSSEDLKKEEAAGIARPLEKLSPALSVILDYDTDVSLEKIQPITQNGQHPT
Ubiquitin carboxyl-terminal hydrolase 1 (Homo sapiens), sequence (O94782 whole entry, looked up): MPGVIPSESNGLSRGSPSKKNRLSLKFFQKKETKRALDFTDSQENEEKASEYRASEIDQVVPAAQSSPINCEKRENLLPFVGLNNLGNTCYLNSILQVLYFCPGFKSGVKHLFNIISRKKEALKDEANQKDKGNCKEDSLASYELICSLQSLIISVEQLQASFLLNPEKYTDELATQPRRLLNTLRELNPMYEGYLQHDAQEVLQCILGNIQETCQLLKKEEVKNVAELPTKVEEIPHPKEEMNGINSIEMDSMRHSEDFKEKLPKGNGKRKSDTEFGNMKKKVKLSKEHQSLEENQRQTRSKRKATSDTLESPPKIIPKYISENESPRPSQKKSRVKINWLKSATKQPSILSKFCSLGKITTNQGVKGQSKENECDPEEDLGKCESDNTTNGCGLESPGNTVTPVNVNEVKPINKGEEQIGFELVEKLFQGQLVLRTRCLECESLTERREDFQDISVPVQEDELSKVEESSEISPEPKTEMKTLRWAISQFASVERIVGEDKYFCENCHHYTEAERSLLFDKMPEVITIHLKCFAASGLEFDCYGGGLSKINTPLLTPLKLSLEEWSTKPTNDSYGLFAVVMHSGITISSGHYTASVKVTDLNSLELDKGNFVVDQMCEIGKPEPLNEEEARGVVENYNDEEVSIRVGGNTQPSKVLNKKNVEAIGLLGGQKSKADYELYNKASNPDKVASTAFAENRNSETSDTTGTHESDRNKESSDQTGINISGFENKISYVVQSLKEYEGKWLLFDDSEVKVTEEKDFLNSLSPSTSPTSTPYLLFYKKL
Phosphoglycerate kinase, glycosomal (Trypanosoma brucei brucei), sequence (P07378 whole entry, looked up): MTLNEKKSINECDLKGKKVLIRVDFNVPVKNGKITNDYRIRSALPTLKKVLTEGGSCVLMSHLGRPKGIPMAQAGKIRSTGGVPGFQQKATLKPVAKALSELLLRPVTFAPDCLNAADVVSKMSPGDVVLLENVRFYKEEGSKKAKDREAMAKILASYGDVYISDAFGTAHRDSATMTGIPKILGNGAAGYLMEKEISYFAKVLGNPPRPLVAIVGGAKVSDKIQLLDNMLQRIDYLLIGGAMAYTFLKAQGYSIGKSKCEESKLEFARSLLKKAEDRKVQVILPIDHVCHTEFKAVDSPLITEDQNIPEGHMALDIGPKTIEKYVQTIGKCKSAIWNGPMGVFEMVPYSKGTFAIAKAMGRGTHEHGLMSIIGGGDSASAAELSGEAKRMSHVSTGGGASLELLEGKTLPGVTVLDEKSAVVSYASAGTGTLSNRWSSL
phosphoglycerate mutase (Leishmania major), sequence (Q4Q090 1-553): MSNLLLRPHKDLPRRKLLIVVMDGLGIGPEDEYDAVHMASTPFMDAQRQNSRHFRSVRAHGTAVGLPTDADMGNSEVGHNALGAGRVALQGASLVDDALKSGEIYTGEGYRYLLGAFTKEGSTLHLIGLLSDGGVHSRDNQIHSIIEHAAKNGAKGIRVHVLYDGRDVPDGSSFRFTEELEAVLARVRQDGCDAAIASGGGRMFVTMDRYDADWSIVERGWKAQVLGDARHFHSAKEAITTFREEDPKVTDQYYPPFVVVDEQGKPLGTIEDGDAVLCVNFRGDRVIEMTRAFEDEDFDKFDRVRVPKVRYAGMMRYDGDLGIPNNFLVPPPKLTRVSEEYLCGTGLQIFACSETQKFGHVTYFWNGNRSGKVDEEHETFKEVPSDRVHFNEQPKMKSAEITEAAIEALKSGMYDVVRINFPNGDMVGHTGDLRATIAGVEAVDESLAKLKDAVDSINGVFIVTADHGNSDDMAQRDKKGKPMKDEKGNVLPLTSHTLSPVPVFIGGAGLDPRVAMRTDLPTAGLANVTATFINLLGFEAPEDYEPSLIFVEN
ATPase family AAA domain-containing protein 5 (Homo sapiens), sequence (Q96QE3 whole entry, looked up, the tested form may be a part): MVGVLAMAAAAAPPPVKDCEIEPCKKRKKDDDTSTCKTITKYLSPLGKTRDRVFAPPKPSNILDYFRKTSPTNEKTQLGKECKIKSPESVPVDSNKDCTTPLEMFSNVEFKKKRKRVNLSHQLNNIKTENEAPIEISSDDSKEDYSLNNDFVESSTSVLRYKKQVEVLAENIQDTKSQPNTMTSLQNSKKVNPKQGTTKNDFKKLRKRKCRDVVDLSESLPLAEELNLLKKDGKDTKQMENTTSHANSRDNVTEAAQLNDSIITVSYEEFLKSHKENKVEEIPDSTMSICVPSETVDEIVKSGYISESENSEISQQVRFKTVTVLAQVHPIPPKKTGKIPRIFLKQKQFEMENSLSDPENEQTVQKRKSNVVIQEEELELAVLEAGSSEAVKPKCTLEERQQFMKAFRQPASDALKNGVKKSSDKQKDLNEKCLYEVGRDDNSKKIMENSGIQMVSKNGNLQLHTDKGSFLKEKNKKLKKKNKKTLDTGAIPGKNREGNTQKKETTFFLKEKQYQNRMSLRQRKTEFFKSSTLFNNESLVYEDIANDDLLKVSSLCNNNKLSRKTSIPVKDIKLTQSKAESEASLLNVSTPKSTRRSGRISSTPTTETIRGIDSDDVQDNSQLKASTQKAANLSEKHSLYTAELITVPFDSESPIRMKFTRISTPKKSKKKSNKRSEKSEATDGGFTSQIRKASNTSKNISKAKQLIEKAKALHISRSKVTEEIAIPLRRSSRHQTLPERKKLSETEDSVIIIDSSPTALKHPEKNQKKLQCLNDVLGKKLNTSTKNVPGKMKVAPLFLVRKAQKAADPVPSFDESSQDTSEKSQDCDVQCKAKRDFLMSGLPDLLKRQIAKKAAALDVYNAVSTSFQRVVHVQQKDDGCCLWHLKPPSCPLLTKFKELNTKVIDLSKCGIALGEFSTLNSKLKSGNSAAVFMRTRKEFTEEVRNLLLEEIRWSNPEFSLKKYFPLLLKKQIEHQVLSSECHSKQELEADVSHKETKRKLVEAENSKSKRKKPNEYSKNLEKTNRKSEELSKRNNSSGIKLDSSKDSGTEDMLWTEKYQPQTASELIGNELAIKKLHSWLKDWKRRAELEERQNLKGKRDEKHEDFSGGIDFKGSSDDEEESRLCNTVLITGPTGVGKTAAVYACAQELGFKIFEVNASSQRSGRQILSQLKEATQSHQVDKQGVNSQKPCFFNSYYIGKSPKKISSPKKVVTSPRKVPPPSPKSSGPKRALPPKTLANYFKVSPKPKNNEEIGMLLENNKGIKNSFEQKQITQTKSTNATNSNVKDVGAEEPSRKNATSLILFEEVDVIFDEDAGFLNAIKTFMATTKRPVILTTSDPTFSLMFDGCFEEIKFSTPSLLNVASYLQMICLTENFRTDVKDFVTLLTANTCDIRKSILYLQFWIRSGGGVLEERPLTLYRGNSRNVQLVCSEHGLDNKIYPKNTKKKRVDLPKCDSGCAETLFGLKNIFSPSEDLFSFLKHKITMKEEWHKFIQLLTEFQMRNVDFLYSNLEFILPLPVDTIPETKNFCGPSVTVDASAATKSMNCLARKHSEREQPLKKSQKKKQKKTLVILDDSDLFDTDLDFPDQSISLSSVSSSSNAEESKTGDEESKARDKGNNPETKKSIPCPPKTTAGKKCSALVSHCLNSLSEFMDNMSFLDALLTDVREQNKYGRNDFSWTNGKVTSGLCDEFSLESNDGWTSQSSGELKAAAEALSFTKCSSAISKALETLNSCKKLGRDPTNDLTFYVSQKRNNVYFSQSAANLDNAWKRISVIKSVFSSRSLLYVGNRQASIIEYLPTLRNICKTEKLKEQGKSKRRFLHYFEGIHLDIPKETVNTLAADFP
Peptidyl-prolyl cis-trans isomerase NIMA-interacting 1 (Homo sapiens), sequence (Q13526 whole entry, looked up): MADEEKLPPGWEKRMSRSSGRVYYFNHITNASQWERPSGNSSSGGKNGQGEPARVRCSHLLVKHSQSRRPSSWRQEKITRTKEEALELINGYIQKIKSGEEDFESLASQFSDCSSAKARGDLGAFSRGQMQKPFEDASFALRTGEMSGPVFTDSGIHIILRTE

Consider `CN(C)CCCO[C@@H]1[C@H]2OC(C)(C)O[C@H]2O[C@@H]1[C@H](O)CO`, for which the outcome in assay [1] was inactive. Further, the Potency result in [2], in assay [3], in assay [4], in assay [5], in assay [6] and in assay [7] was “inactive” throughout. For the same compound, the Potency result in assay [8] is “inactive”.

With `CSc1ccccc1N1CCN(CCCCCC(=O)NC2CCCc3ccccc32)CC1` (stereo not given), the result in assay [1] was inactive. Also, the Potency result in assay [2], in assay [3], in assay [5], in assay [6], in assay [9] and in assay [7] was “inactive” each time. In addition, the Potency in [4] was 2 µM (active).

As to `CCCCCCCCc1ccc(-c2ccc(C(=O)O)cc2)cc1`, the call in assay [1] and in assay [11] was inactive. In addition, the Potency result in assay [2], in assay [3], in assay [4], in [5], in assay [10] and in assay [6] was “inactive” each time. The Potency entry in assay [9] and in assay [8] was “inactive” throughout. Besides, the Potency in assay [7] is 50.1 µM (active).

Consider `CO/S(=N\S(=O)(=O)c1ccc(Cl)cc1)c1ccc([N+](=O)[O-])cc1` (stereo not given), for which the compound was called inactive in assay [1] and in assay [11]. Also, the Potency result in assay [2], in assay [3], in assay [4], in assay [5], in assay [10] and in [12] was “inactive” in each case. Also, the Potency entry in [6], in assay [9] and in assay [8] was “inactive” throughout. Further, in assay [12], the viability change is -1.86%. The Potency in [7] is 31.6 µM (active).

Take `C=CC(C)=C[C@@]1(C)SC(=O)C(C)=C1O`: the result in assay [1] and in [11] was inactive. The Potency entry in assay [2], in assay [3], in [4], in [5], in assay [10] and in assay [12] was “inactive” in each case. For the same compound, the Potency result in assay [13], in [6], in assay [9], in assay [7] and in assay [8] was “inactive” in each case. Besides, the viability change in assay [12] is 1.42%.

For `N#C/C(=C\c1ccc(-c2cc(Cl)ccc2Cl)o1)C(=O)Nc1cccc2ncccc12`, the result in [1] and in [11] was inactive. In addition, the Potency result in assay [2], in [3], in assay [4], in assay [5], in assay [6] and in assay [9] was “inactive” each time. In [7], the Potency is 15.8 µM (active).

For the compound `NC(=S)c1ccc[n+]([C@@H]2O[C@@H](COP(=O)([O-])OP(=O)(O)OC[C@H]3O[C@@H](n4cnc5c(N)ncnc54)[C@H](OP(=O)(O)O)[C@@H]3O)C(O)C2O)c1` (stereo not given in full), the compound was classed as inactive in [1] and in [11]. For the same compound, the Potency result in assay [2], in assay [3], in [4], in [5], in assay [10] and in assay [12] was “inactive” throughout. Besides, the Potency result in assay [6], in assay [9], in [7] and in assay [8] was “inactive” throughout. Besides, the viability change in assay [12] was -6.67%. The Potency in assay [13] was 19 µM (active).

In the case of `Clc1ccc(N2CCN(Cc3cc4ccccn4n3)CC2)cc1`, the result in assay [1] was inactive. The Potency entry in assay [2], in [3], in assay [4], in assay [5], in assay [10] and in [12] was “inactive” in each case. Besides, the Potency entry in assay [13], in [6], in assay [9], in assay [7] and in assay [8] was “inactive” in each case. The viability change in [12] was 2.97%.
